Test [1] can be described thus: qHTS to identify inhibitors of the type 1 interferon - major histocompatibility complex class I in skeletal muscle: primary screen against the NCATS Pharmaceutical Collection (AID 1347407; active means well fitted curve in the direction sought with a large enough effect; an effect the other way counts as inactive or inconclusive;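 further: luminescence of HiBiT knocked into endogenous HLA-B as interferon-induced MHC class I level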). Summed up: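 HLA-B HiBiT myoblasts, dexamethasone-free growth medium + 4 ng/ml IFN-b; compounds pinned 1 h after seeding, […] from 46 uM; 24 h, 37 C, 5% CO2; lytic HiBiT detection, 10 min RT, luminescence.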
(In general: qHTS replaces the single test concentration by a dilution series.)

Test [2] has as its target Protein phosphatase 1D (Homo sapiens) (UniProt O15297). Nature of the test: RapidFire Mass Spectrometry qHTS Assay for Modulators of WT P53-Induced Phosphatase 1 (WIP1) (AID 1347424; active means well fitted curve in the direction sought with a large enough effect; an effect the other way counts as inactive or inconclusive;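 further: amount of dephosphorylated VEPPL-S-QETFS peptide product formed by WIP1; series mostly up to about 63 µM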). Put shortly: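 10 nM WIP1 preincubated with compounds 1 hr at room temperature in pH 7.5 Tris buffer with 30 mM MgCl2, 1 mM TCEP; 2 uM VEPPL-pS-QETFS phosphopeptide for 5 min, formic acid quench; dephosphorylated product quantified by RapidFire MS against labelled standard.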

Test [3] has the same target. Nature of the test: Rhodamine-PBP qHTS Assay for Modulators of WT P53-Induced Phosphatase 1 (WIP1) (AID 1347425; active means well fitted curve in the direction sought with a large enough effect; an effect the other way counts as inactive or inconclusive). Put shortly: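 Steps: enzyme with Rh-PBP sensor and compounds, room-temperature incubation of 1 hr, baseline read, addition of VEPPL-pS-QETFS (10 uM final), kinetic fluorescence reads at 525/598 nm. Activity equals final minus baseline signal.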
Test [4] is described as follows: Primary qHTS for inhibitors of La Crosse Virus (LACV) - induced cell death in SH-SY5Y cells (AID 1508616; active means well fitted curve in the direction sought with a large enough effect; an effect the other way counts as inactive or inconclusive;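 further: top concentration of the series differs between compounds; higher means more rescue of cells from virus-induced death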). Summed up: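 Protection against LACV-induced cell death is scored in SH-SY5Y cells exposed to compounds and virus (0.01 MOI) for 6 days. Data normalized to virus-infected DMSO wells and virus-free DMSO wells.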
For test [5], the target named is Calcium and integrin-binding protein 1 (Homo sapiens) (UniProt Q99828). Nature of the test: Confirmatory qHTS for Identification of Calcium Integrin Binding Protein 1 (CIB1) Competitor (AID 1508617; active means well fitted curve in the direction sought with a large enough effect; an effect the other way counts as inactive or inconclusive; further: nearly all actives have a fitted effect of over 65% in size; further: potency means the concentration at half of the fitted maximal effect). Put shortly:
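Binding competition between test compounds and fluorescent alphaIIb peptide for 1 uM CIB1-GST is monitored by FP at 480/540 nm. Final compound range is up to 114 uM; unlabeled peptide serves as reference competitor.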

Test [6] can be described thus: Primary qHTS for inhibitors of SARS-S pseudo-typed particle cell entry (AID 1479145). Further: nearly all actives have a fitted effect of over 45% in size. Further: potency means the concentration at half of the fitted maximal effect.
A short description of test [7]: Primary qHTS for Huh7 cytotoxicity: counterscreen for inhibitors of MERS-S pseudotyped particle cell entry (AID 1479147). Further: potency means the concentration at half of the fitted maximal effect.
Test [8] can be described thus: Primary qHTS for inhibitors of MERS-S pseudo-typed particle cell entry (AID 1479149). Further: nearly all actives have a fitted effect of over 60% in size.
Test [9] in a line: Primary qHTS for Vero E6 cytotoxicity: counterscreen for inhibitors of SARS-S pseudo-typed particle cell entry (AID 1479150).

Records with an inconclusive call do not appear. The source made the active and inactive calls. Unless noted, the call rests on the fitted dose curve.

Chain of Protein phosphatase 1D (Homo sapiens) (O15297 whole entry, looked up): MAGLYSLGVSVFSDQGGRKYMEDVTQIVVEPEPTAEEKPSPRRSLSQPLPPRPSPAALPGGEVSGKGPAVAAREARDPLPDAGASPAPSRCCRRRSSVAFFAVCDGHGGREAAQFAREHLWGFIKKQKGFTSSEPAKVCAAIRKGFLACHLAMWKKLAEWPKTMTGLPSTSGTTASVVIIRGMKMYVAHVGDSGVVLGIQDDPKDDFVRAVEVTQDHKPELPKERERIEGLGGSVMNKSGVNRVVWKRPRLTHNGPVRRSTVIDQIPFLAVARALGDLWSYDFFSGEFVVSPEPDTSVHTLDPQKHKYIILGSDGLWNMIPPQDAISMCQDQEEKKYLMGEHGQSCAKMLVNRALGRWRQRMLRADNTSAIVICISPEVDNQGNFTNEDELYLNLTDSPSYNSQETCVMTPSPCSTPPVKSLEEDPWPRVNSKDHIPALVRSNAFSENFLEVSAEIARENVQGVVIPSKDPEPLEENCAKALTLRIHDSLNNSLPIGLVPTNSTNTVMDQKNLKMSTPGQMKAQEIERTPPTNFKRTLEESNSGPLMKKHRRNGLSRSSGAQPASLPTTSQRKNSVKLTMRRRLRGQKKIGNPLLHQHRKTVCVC
Chain of Calcium and integrin-binding protein 1 (Homo sapiens) (Q99828 whole entry, looked up): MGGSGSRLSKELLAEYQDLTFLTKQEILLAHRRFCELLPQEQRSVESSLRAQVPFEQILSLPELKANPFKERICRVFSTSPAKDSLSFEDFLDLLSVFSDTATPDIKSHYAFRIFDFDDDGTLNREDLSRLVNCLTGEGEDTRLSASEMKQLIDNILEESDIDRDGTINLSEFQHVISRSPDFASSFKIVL

With `CC(CC(C#N)(c1ccccc1)c1ccccc1)N(C)C` (configuration not stated), the Potency entry in test [1] and in test [2] was “inactive” each time. In addition, the result in test [3] and in test [4] was inactive.

Consider `CN1CCC(N(Cc2ccccc2)c2ccccc2)CC1`, for which the Potency entry in test [1] and in test [2] was “inactive” throughout. The molecule was classed as inactive in [3] and in test [4].

In the case of `c1cc2c(c(N3CCNCC3)c1)OCCO2`, the Potency entry in [1] and in test [2] was “inactive” each time. Besides, the molecule was classed as inactive in test [3] and in [4].

With `CN1[C@@H]2CC[C@H]1CC(OC(=O)c1cc(Cl)cc(Cl)c1)C2` (some centres not stated), the Potency result in [1] and in [2] was “inactive” in each case. The outcome in test [3] and in test [4] was inactive.

`CC(C)(C)OC(=O)c1ncn2c1[C@@H]1CCCN1C(=O)c1c(Br)cccc1-2`: the Potency result in test [1] and in test [2] was “inactive” throughout. Also, the molecule was classed as inactive in test [3] and in [4].

In the case of `ClC1=C(Cl)C2(Cl)C(CBr)CC1(Cl)C2(Cl)Cl` (configuration not stated), the Potency entry in test [1] and in test [2] was “inactive” each time. Also, the molecule was classed as inactive in test [3] and in test [4].

In the case of `O=C(CCCCl)c1ccc(F)cc1`, the Potency entry in test [1] and in test [2] was “inactive” each time. Also, the molecule was classed as inactive in test [3] and in test [4].

Turning to `CC(=O)OC1(c2ccccc2)CCN(CCc2ccccc2)CC1`, the Potency entry in test [1] and in test [2] was “inactive” in each case. Further, the outcome in [3] and in test [4] was inactive.

In the case of `COc1cc(CC(C)N)cc2c1OCO2` (configuration not stated), the Potency result in test [1] and in test [2] was “inactive” in each case. For the same molecule, the molecule was classed as inactive in [3] and in test [4].

For `CCC1(c2ccccc2)CCC(=O)NC1=O` (configuration not stated), the Potency entry in test [1] and in test [2] was “inactive” each time. Further, the outcome in [3] and in test [4] was inactive.

`Cc1ccc([N+](=O)[O-])[c]2c1[O][Hg]2`: the Potency result in [5] was “inactive”.

With `CN(C)CCc1c[nH]c2cccc(O)c12`, the Potency in test [5] was 126 µM (active).

On to `CC(COc1ccccc1)NC(C)C(O)c1ccc(O)cc1` (configuration not stated), for which the Potency entry in [6], in test [7], in [8] and in test [9] was “inactive” throughout.

For the molecule `C#C[C@]1(O)CC[C@H]2[C@@H]3CCC4=CC(=O)CC[C@@H]4[C@H]3CC[C@@]21C`, the Potency result in test [6], in test [7], in test [8] and in [9] was “inactive” throughout.

Consider `CCOC(=O)c1cncn1C(C)c1ccccc1` (configuration not stated), for which the molecule was classed as inactive in [3] and in test [4]. Moreover, the Potency entry in test [6], in test [7] and in test [9] was “inactive” throughout.

Take `C[C@@]12C(=O)OC(=O)[C@]1(C)C1CCC2O1`: the figures for the Potency in [6] and in test [7] were 14.1 µM (active) and 22.4 µM (active), respectively.

On to `c1ccc2[nH]c(-c3cscn3)nc2c1`, for which the Potency entry in test [6], in [7], in test [8] and in test [9] was “inactive” throughout.

On to `Cc1ccc(Nc2c(F)cccc2Cl)c(CC(=O)O)c1`, for which the Potency entry in [6], in test [7], in test [8] and in [9] was “inactive” throughout.

Turning to `Nc1ccc2cc3ccc(N)cc3nc2c1`, the Potency in test [6] was 14.1 µM (active).

As for `CCC(=O)O[C@]1(C(=O)CCl)[C@@H](C)C[C@H]2[C@@H]3CCC4=CC(=O)C=C[C@]4(C)[C@@]3(F)[C@@H](O)C[C@@]21C`, the Potency entry in test [6], in test [7], in test [8] and in test [9] was “inactive” in each case.

Regarding `CC(=O)Oc1ccc(C(c2ccc(OC(C)=O)cc2)c2ccccn2)cc1`, in test [6], the Potency was 1.41 µM (active). Further, the Potency result in test [7] and in [8] was “inactive” in each case.

For `N[C@@H](CSCCCO)C(=O)O`, the Potency entry in [6], in test [7], in test [8] and in [9] was “inactive” in each case.

On to `O=C1C(CCS(=O)c2ccccc2)C(=O)N(c2ccccc2)N1c1ccccc1` (configuration not stated), for which the Potency result in test [6], in test [7], in test [8] and in [9] was “inactive” each time.

`CCOc1ccc(NC(C)=O)cc1`: the Potency entry in [6], in test [7], in [8] and in [9] was “inactive” in each case.

On to `CCn1cc(C(=O)O)c(=O)c2cc(F)c(N3CCNCC3)nc21`, for which the Potency result in test [6], in [7], in [8] and in [9] was “inactive” in each case.

Take `CCO[C@@H]1O[C@H](C(COCc2ccccc2)OCc2ccccc2)[C@H](OCc2ccccc2)[C@H]1O` (some centres not stated): the Potency entry in [6], in test [7], in [8] and in test [9] was “inactive” throughout.

For `C[C@@H]1C[C@H]2[C@@H]3CCC4=CC(=O)C=C[C@]4(C)[C@@]3(Cl)[C@@H](O)C[C@]2(C)[C@@]1(OC(=O)c1ccco1)C(=O)CCl`, the Potency entry in test [6], in test [7], in [8] and in [9] was “inactive” in each case.

Source of the values: PubChem BioAssay (NCATS).
